Laboratory results as given in PubChem BioAssay AID686978 (National Center for Advancing Translational Sciences (NCATS), 2013).
Out of some 420,000 compounds screened, about 64,000 (15%) were called active. Inconclusive results (about 27%) are left out. Calls follow the shape of the dose curve; as a rule, active = well fitted inhibition curve with a large enough effect; inconclusive = small, poorly fitted or top-dose-only effect; inactive = flat fitted curve, though single readings scatter. These entries were drawn from the full list. A call without a number means that no potency is given here.

Test: qHTS for Inhibitors of human tyrosyl-DNA phosphodiesterase 1 (TDP1): qHTS in cells in absence of CPT; also: nearly all actives have a fitted effect of over 55% in size
Details: DT40 Tdp1-/- hTDP1 cells, no CPT, ATP luminescence, 48 h; activity change, negative = growth inhibition: at 46.2 µM (top of the series)
Method in brief: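 Luminescent ATP content (CellTiter-Glo) served as the growth readout. Knockout chicken DT40 cells expressing human TDP1 were exposed to compounds without camptothecin for a minimum 48 hr at 37 °C.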
Potency is read from the fitted curve at half-maximal effect.

| SMILES | Potency |
| --- | --- |
| CN(C(=O)COC(=O)c1cc(-c2ccco2)nc2ccccc12)C1CCS(=O)(=O)C1 (stereo unspecified) | inactive |
| CC(=O)N1CC(=O)N(CC(=O)Nc2ccc(Br)cc2)C1=S | inactive |
| COc1ccc(C(=O)CCC(=O)Nc2ccc(Cl)cc2)cc1 | inactive |
| CC(=O)Nc1cccc(C(=O)OCC(=O)NCc2cc(C)c(O)c(C)c2)c1 | inactive |
| CCOc1ccc(NC(=O)c2cc(C)nc3ccccc23)cc1 | inactive |
| CSc1ncccc1C(=O)Nc1ccc2c(c1)OCO2 | inactive |
| O=C(c1cccc(Br)c1)N1CCN(Cc2cc(=O)n3nc(-c4ccccc4)sc3n2)CC1 | inactive |
| CCc1nnc(NS(=O)(=O)c2ccc(N=Cc3c(C)[nH]n(-c4ccc(C)cc4)c3=O)cc2)s1 | 11.2 µM (active) |
| NS(=O)(=O)c1ccc(CNC(=O)c2ccc(Cl)cc2[N+](=O)[O-])cc1 | inactive |
| CCSc1ccccc1C(=O)NCc1ccc(OC)cc1 | inactive |
| COc1cccc(-c2nn(-c3ccccc3)cc2/C=C(\C#N)C(=O)NCCCn2ccnc2)c1 | 20.6 µM (active) |
| Cc1ccc(Nc2nc3ccccc3nc2-n2nc(C)cc2C)c(Cl)c1 | inactive |
| CC(Sc1nc2c([nH]c3ccccc32)c(=O)n1C)c1ccccc1 (stereo unspecified) | 18.4 µM (active) |
| COC(=O)c1ccc(OCC(=O)NC(C)(C)C)cc1 | inactive |
| CCCC1NC(=S)NC(C)=C1C(C)=O (stereo unspecified) | inactive |
| FC(F)Oc1ccccc1NC(=S)Nc1cccc(Cl)c1Cl | inactive |
| COc1ccc(C(=O)NCCNc2ccc([N+](=O)[O-])cn2)cc1 | inactive |
| O=C(c1ccco1)N1CCN(CCOc2ccccc2)CC1 | inactive |
| COc1ccc(C(=O)N2CCC3(CCCN(C(c4ccccc4)c4ccccc4)C3)CC2)cc1 | inactive |
| CC(C)NC(=O)N1CC[C@@]2(CCCN(C(=O)c3cccc(F)c3)C2)C1 | inactive |
| CC(C)Oc1ccc(S(=O)(=O)N2CCOCC2)cc1NC(=O)C1CCCC1 | inactive |
| Cc1cc(C)nc(SCc2cn3c(C)cc(C)nc3n2)n1 | inactive |
| NC(=O)C1CCN(C(=O)/C(=C/c2ccco2)NC(=O)c2ccccc2)CC1 | inactive |
| CCOc1ccccc1NC(=S)N1CCN(c2cccc(C)c2C)CC1 | 8.2 µM (active) |
| O=C(Cc1ccccn1)c1ccc(O)cc1O | inactive |
| CC1OC2C(OC1C)N(S(C)(=O)=O)CCN2S(C)(=O)=O (stereo unspecified) | inactive |
